# Compound activity (PubChem BioAssay)
# CHX counter – counter-screen hit for Shiga toxin inhibitors, cycloheximide | cell reporter, cycloheximide protein synthesis inhibition counterscreen | max response, % | hit rate 12% among 300,000; in the data active = max response mostly above about 13%, no sharp cut-off; inactive = mostly below about 14%; also: read at 38.3 µM for the half of the compounds with a filed dose; 0% is about no effect
# Pf growth 48h – inhibits P. falciparum growth in the first generation, 48 h | AID 504832 | Potency, µM (highest dose often 28.7 µM), inactives show at the highest dose activity change, negative = inhibition, most hits filed as inhibitors | P. falciparum luciferase growth in erythrocytes, 48 h | hit rate 5.9% among 310,000; active = well fitted inhibition curve with a large enough effect; inconclusive = small, poorly fitted or top-dose-only effect, or another doubt; inactive = no such curve, though single readings can be large or run the other way; also: potency is read from the fitted curve at half-maximal effect; % is scaled to controls: 0 for no effect and ±100 for the full control effect
#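 Luciferase-expressing parasites in RBCs, 2% Hct / 0.1% parasitemia final; RPMI 1640 + 0.5% Albumax; 37 C, 5% CO2, one generation; luminescence read-out, lower signal = inhibition.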
# Shiga inhibitor – inhibitors of Shiga toxin in Vero cells; hit rate 9.2% among 290,000; inhibition, % at 38.7 µM; AID 2315; Vero cells, Shiga toxin protein synthesis inhibition reporter; in the data active = inhibition mostly above about 28%, no sharp cut-off; inactive = mostly below about 43%; also: 0% is about no effect
# Pf growth 96h – P. falciparum growth inhibition at 96 hour, primary screen for plastid delayed-death inhibitors; Potency, µM (highest dose often 28.7 µM), for the others: at the highest dose activity change, negative = inhibition, most hits filed as inhibitors; AID 504834; hit rate 6.9% among 320,000; P. falciparum luciferase reporter growth, 96 h; active = well fitted inhibition curve with a large enough effect; inconclusive = small, poorly fitted or top-dose-only effect, or another doubt; inactive = no such curve, though single readings can be large or run the other way; also: potency is read from the fitted curve at half-maximal effect; % is scaled to controls: 0 for no effect and ±100 for the full control effect
#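 Erythrocytes infected with luciferase-expressing P. falciparum were dispensed at 2% hematocrit and 0.05% parasitemia (final), then incubated with compounds 96 hours at 37 C in 5% CO2. Luminescence after detection reagent addition reported growth.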
# SARS PLpro yeast – SARS-CoV PLP inhibition in yeast; S. cerevisiae expressing SARS-CoV PLpro, growth rescue; Potency, µM (highest dose often 32.9 µM), inactives show at the top dose activity, positive = growth rescue, most hits filed as activators; hit rate 0.19% among 330,000; AID 485353; also: potency is read from the fitted curve at half-maximal effect; 0% is about no effect; nearly all actives have a fitted effect of over 55% in size
# NS1 function inh – inhibitors of influenza NS1 protein function; Potency, µM (series often up to 46.1 µM), for inactives: top-dose activity, positive = more growth; hit rate 0.4% among 270,000; also: potency is read from the fitted curve at half-maximal effect; actives are rising curves; nearly all actives have a fitted effect of over 50% in size
#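 Recovery from NS1-induced slow growth read by OD600 in budding yeast switched to galactose assay medium (pH 6.0, -URA) at 1:100 dilution. Compound 23 nl per well; the matching strain lacking NS1 serves as control.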
# * marks the source's active call; other numbers are inactive results; ? = inconclusive; . = not tested or not shown; [ ] = another dose, or the depositor's remark. Only some compounds are listed: those with a hit (about 21% of all), similar ones and a draw of the others. Unless noted, calls follow the shape of the full dose curve.
SMILES,CHX counter,Pf growth 48h,Shiga inhibitor,Pf growth 96h,SARS PLpro yeast,NS1 function inh
O=C(O)c1ccc(Cl)c(S(=O)(=O)NC(Cc2ccccc2)C(=O)O)c1 (centres undefined),-1.9,-6.9%,-4.3,10.3%,1.2%,.
Cc1c(NC(=O)C(C)OC(=O)c2c3c(nc4ccccc24)CCC3)c(=O)n(-c2ccccc2)n1C (centres undefined),0.7,?,-2.2,?,10.7%,11.1%
CC1(COc2ccc(CC3SC(=O)NC3=O)cc2)CCCCC1 (centres undefined),.,-12.5%,.,-9.1%,.,.
Cc1ccc(-n2nc3c(N4CCC(C(=O)N5CCN(C)CC5)CC4)nnc(C)c3c2C)cc1,-8.6,?,-9.6,?,4.2%,-3.6%
Cc1[nH]n(-c2cccc([N+](=O)[O-])c2)c(=O)c1-c1ccccc1,8.4,?,34.0,13.1µM*,-2.6%,.
CCOc1ccc(C2=C(C=Nc3c(C)n(C)n(-c4ccccc4)c3=O)C(c3ccc(F)cc3)c3ccccc3O2)cc1 (centres undefined),-0.4,.,15.4,0.294µM*,-8.6%,-2.6%
Cc1ccc(S(=O)(=O)N2CCCCC2C(=O)N(C)c2ccccc2)cc1 (centres undefined),-2.2,19.1%,-5.4,-2.8%,2.4%,-17.5%
Cc1c(Cc2ccccc2)c(=O)oc2cc(OCC(=O)c3ccccc3)ccc12,-6.8,10.3%,-7.0,-28.0%,19.6%,-2.7%
O=C(CCC1CCCN(C(=O)c2cccnc2)C1)NCc1ccccc1F (centres undefined),17.5*,11.8%,3.2,-13.2%,-1.6%,3.1%
Cc1cc(C)n(-c2cc(-c3ccccc3)nc(C)n2)n1,-1.3,-3.5%,-14.0,.,-1.1%,-6.5%
O=c1c2ccccc2[nH]c(=S)n1-c1cccc(S(=O)(=O)N2CCCC2)c1,-2.5,-22.2%,-3.1,?,-2.9%,11.9%
Cc1c(N=C2C=CC(=O)c3ccccc32)c(=O)n(-c2ccccc2)n1C,-1.1,?,-9.7,14.7µM*,-4.6%,.
O=C(OCc1ccc(Br)cc1)c1cccc(S(=O)(=O)N2CCCC2)c1,.,?,.,10.4µM*,0.4%,.
CC(=O)/C=C/c1ccccc1Oc1c(F)c(F)nc(F)c1F,7.0,?,-4.7,9.28µM*,-0.6%,0.6%
CN(C)S(=O)(=O)c1ccc(C(=O)OCc2nnc(-c3ccccc3)o2)cc1,9.8,-24.3%,26.0,28.6%,0.1%,-3.1%
O=C(c1cc(Br)ccc1O)c1cc(Br)ccc1O,.,.,.,.,.,-36.4%
Cc1ccc(COC(=O)c2cccc(S(=O)(=O)N3CCCCCC3)c2)cc1,.,?,.,?,0.8%,.
Cc1ccc(SCC(=O)OCC(=O)N(C)C2CCS(=O)(=O)C2)cc1C (centres undefined),.,11.2%,.,9.2%,7.9%,.
CN(c1ccccc1C(=O)NCc1ccccc1Cl)S(=O)(=O)c1ccccc1,5.5,0.0%,.,?,2.7%,-34.4%
CC(=O)N1N=C(c2ccc(C)cc2)CC1c1ccco1 (centres undefined),13.1*,49.3%,34.7,?,-2.1%,-7.7%
O=C(O)c1ccccc1CSc1ccccn1,4.4,11.9%,-19.1,?,-2.9%,.
COc1ccccc1NC(=O)C1CCN(C(=O)C2CC(=O)N(c3ccc(C)cc3)C2)CC1 (centres undefined),-6.2,2.7%,-5.5,-12.5%,-0.6%,-2.9%
Cc1c(C(=O)Nc2ccc(Cl)cc2)c2ccccn2c1CCc1ccncc1,27.6*,?,38.9*,9.28µM*,-58.3%,-30.9%
Cc1ccc2cccc(N)c2n1,15.8,-14.8%,15.8,0.928µM*,0.3%,.
Nc1cc(=O)[nH]c2nnc(SCC(=O)Nc3cccc4ccccc34)n12,-2.2,-5.2%,-10.2,7.38µM*,1.5%,-12.4%
SMILES,CHX counter,Pf growth 48h,Shiga inhibitor,Pf growth 96h,SARS PLpro yeast,NS1 function inh
Fc1ccc(F)c(NC(=S)NCCc2ccccc2)c1,30.0*,6.4%,95.8*,42.3%,1.6%,.
Cc1cc(S(=O)(=O)NCc2ccc(S(N)(=O)=O)cc2)c(C)s1,-7.2,-6.0%,-20.5,?,-2.1%,5.3%
O=C(CSc1ccc(-c2ccccn2)nn1)N1CCc2ccccc21,19.1,4.0%,42.0*,22.5%,2.3%,.
Cc1cc(O)c(C(C)C)cc1CN1CCCCC1,.,.,.,.,.,0.3%
COc1ccc(CN2C3CCCC2CC(NC(=O)Nc2ccccc2)C3)cc1 (centres undefined),-0.4,10.4µM*,-3.4,?,6.3%,0.5%
COc1cccc(CNC(=O)CCn2c(=O)c3cccn3c3cccnc32)c1,-2.3,10.0%,14.4,33.5%,-0.7%,?
CC(C)c1nnc(NC(=O)c2ccc(S(=O)(=O)N3CCOCC3)cc2)s1,-1.3,13.5%,-14.8,?,-9.2%,-9.6%
COCCN(CCOC)C(=O)c1ccc(CSc2nc3ccccc3s2)cc1,31.5*,31.6%,53.3*,-0.7%,-6.7%,4.4%
COCCN(C(=O)COC(=O)c1ccccc1Nc1ccccc1)c1c(N)n(Cc2ccccc2)c(=O)[nH]c1=O,.,?,.,9.28µM*,-2.8%,.
O=C(N/N=C/c1cccnc1)c1cccc(NC(=O)c2ccc(Cl)cc2)c1,2.7,?,19.5,16.1%,3.1%,-13.0%
Cc1cccc(/C=C/C(=O)c2ccc(NC3=NCCCS3)cc2)c1,26.4*,17.5%,23.7,33.7%,-9.3%,-29.4%
O=C(Nc1cc(S(=O)(=O)Nc2ccc(Cl)cc2)ccc1O)c1ccc(S(=O)(=O)N2CCCCCC2)cc1,17.8,-24.3%,-8.4,0.0%,2.7%,6.4%
CCn1c(COc2ccccc2)nnc1SCC(=O)C(C)(C)C,16.4,11.7µM*,1.5,9.28µM*,6.5%,6.6%
COc1cc(/C=N/NC(=S)Nc2cccc(C(=O)O)c2)cc(OC)c1OC,5.9,41.0%,-2.1,-0.6%,16.8%,2.9%
Cc1ccc(-c2cnc(N)n2C)cc1C,30.3*,?,32.0,4.65µM*,-8.5%,-4.6%
O=c1c2ccccc2nc(-c2ccccc2Cl)n1-c1ccc(O)cc1,-4.6,?,-24.7,?,1.9%,-4.5%
CCN(CC)C(=O)CSc1nc2ccccc2c(=O)n1CC,-5.3,.,-11.7,?,4.2%,-13.2%
FC(F)(F)c1cc(Cl)c2nc(-c3ccccc3)cn2c1,41.4*,235.3%,87.6*,136.3%,2.0%,-10.9%
CCCCCOc1ccc(NC(=O)CSc2cccc3cccnc23)cc1,16.9,10.4µM*,5.5,5.22µM*,17.6%,-3.2%
Cc1c(C(=O)NCc2cccs2)oc2ccc(Br)cc12,29.9*,50.5%,39.7,.,12.8%,-7.9%
Cc1cccc(OCC(=O)NCc2cc(C)nc3ccccc23)c1,27.4,-12.5%,12.7,9.28µM*,0.2%,.
CCC(=O)Nc1cccc(NC(=O)COc2ccc(OC)cc2)c1,2.0,20.1%,28.6,?,2.6%,3.3%
CCNC(=O)/C(=C\C=C\c1ccccc1)NC(=O)c1ccc(Br)o1,-2.2,-3.3%,-3.7,?,16.1%,-3.3%
CN(C)C(=O)c1cc(C(=O)c2ccccc2F)c[nH]1,1.4,20.2%[0.00184 µM],21.2,55.4%,0.7%,2.9%
CCCN(CCC)C(=O)NC1CC(=O)N(c2ccc(OC)cc2)C1 (centres undefined),1.6,19.9%,-2.9,0.0%,-19.6%,-4.8%
